Among the data in PubChem BioAssay AID740 (SRMLSC, 2007) are inhibition values, retold here.

The whole screen tested about 96,000 compounds, of which about 65 (0.07%) were called active. Shown is part of a subset that was picked to be rich in actives. Values without a mark were called inactive. Cut-off read from the data, not from the text of the source: active = inhibition above about 25%; inactive = the rest.

In general, inhibition refers to the percentage by which the read-out fell short of the control.

A short description of this assay: unspecified inhibition readout at 50 µM (AID 740). The note with it: unspecified screen; active compounds read high.
With `Cc1ccc2nc(SCC(=O)Nc3c(C)n(C)n(-c4ccccc4)c3=O)[nH]c2c1`, the inhibition entry is “inactive”.
Then `COc1ccc(NC(=O)CCN2CCCCCC2)c(OC)c1`, with 0.25%; and `CC(=O)N1CCN(S(=O)(=O)c2cccc(C(=O)Nc3nc4c(s3)CCCC4)c2)CC1`, with 0.78%.
Then `C=CCSc1nnc(-c2cccnc2)o1`, with 33.1% (active).
In the case of `NC(=O)CSc1nnc2sc3ccccc3n12` it was 20.1%; in that of `COc1ccc(-c2cc(C(F)(F)F)nc(N3CCN(Cc4ccccc4)CC3)n2)cc1OC`, “inactive”.
`O=C(c1cnn2c(C(F)(F)F)cc(-c3ccccc3)nc12)N1CCC2(CC1)OCCO2`: the inhibition was 1.61%.
In the case of `COc1ccc(OC)c(-n2c(SCC(=O)NCc3ccco3)nnc2-c2c[nH]c3ccccc23)c1` it was 0.83%; in that of `CCOC(=O)CN(C(=O)Cn1nnc2ccccc21)C(C(=O)NCCOC)c1ccccc1` (stereo not given), “inactive”; in that of `COCCN1C(=O)C(CC(=O)Nc2ccc(C(=O)O)cc2)SC1=Nc1ccccc1` (stereo not given), 0.58%.
In the case of `Cc1cc(C)n(S(=O)(=O)Cc2ccccc2)n1` it was 0.57%.
For `CC1CCN(c2ccc(C(=O)NCc3cccs3)cn2)CC1`, the inhibition entry is “inactive”.
Consider `Oc1ccc2oc3c(c2c1)CCCC3`, for which the inhibition result is “inactive”.
In the case of `CC(C)(C)c1ccc(OCCn2ccccc2=O)cc1`, the inhibition is 25.3% (active).
In the case of `O=C(NCCN1CCOCC1)N1c2ccccc2Sc2ccccc21` it was 0.23%; in that of `O=C(Nc1ccc(-c2nnc(-c3ccco3)o2)cc1)C(c1ccccc1)c1ccccc1`, 0.04%; in that of `CS(=O)(=O)c1nc(-c2cccs2)cc(C(F)(F)F)n1`, 26.1% (active).
In the case of `COc1ccccc1NC(=O)c1cc(C(=O)O)ccc1C(=O)O` it was “inactive”.
In the case of `COc1ccc(C(=O)OCC(=O)Nc2ccc(OC(F)F)cc2)c(OC)c1`, the inhibition entry was “inactive”.
In the case of `COCc1cc(=O)n2c(-c3ccccc3OC)n[nH]c2n1` it was “inactive”; in that of `O=C(NC1CCCC1)C1(c2ccccc2)CCN(S(=O)(=O)c2ccccc2)CC1`, 1.06%.
Then `NS(=O)(=O)c1ccc(CCNC(=O)C2CCCCN2S(=O)(=O)c2ccccc2)cc1` (stereo not given), with 80.3% (active).
Then `Cc1ccc(NC(=O)C2=C(O)c3sccc3N(C)S2(=O)=O)cc1`, with 1.91%; and `O=C(CN(Cc1ccco1)C(=O)c1cc(=O)[nH]c2ccccc12)Nc1ccccc1Br`, with 0.68%; and `O=C(Nc1ccccc1-c1ccccc1)c1ccco1`, with 0.36%.
In the case of `CC(c1ccco1)N(C(=O)Nc1ccc(Cl)cc1)c1ccccn1` (stereo not given), the inhibition result was “inactive”.
Then `Cc1c(NS(=O)(=O)c2ccc3c(c2)OCCO3)cccc1-c1nc2cccnc2s1`, with “inactive”; and `CC(=O)Nc1ccc(Nc2ncnc3c2cnn3-c2cccc(C)c2)cc1`, with 0.1%; and `O=C(Nc1cccc(O)c1)c1noc2c1CCc1ccccc1-2`, with 66.5% (active).
In the case of `COc1ccc(S(=O)(=O)Nc2ccc(F)cc2)cc1N(C)S(=O)(=O)c1ccc(Cl)cc1` it was “inactive”.
Regarding `NS(=O)(=O)c1ccc(CCNC(=O)C2CCCN2C(=O)OCc2ccccc2)cc1` (stereo not given), the inhibition is 0.02%.
In the case of `CC(C)CCNC(=O)C(c1cccs1)N(CC1CCCO1)C(=O)Cn1nnc2ccccc21` (stereo not given) it was “inactive”; in that of `N#Cc1ccccc1NC(=O)COC(=O)c1ccc2c(c1)OCCO2`, “inactive”.
`Nc1nc(Nc2cccc(C(F)(F)F)c2)nc(C(F)(F)F)n1`: the inhibition result was “inactive”.
In the case of `COc1ccc(NC(=O)CN2CCCC(C)C2)c([N+](=O)[O-])c1` (stereo not given) it was 0.73%.
Then `COc1ccc(NC(=O)N2CCn3c2nc2ccccc23)cc1`, with 1.52%; and `NC1C2CN(c3nc4c(cc3F)c(=O)c(C(=O)O)cn4-c3ccc(F)cc3F)CC12` (stereo not given), with 27.2% (active); and `COc1cccc(NS(=O)(=O)c2ccc3[nH]cc(C(=O)NCCC(C)C)c(=O)c3c2)c1`, with 1.2%.
Then `O=c1[nH]c2cccnc2n1Cc1ccco1`, with 1.89%.
As for `CC(C)c1ccc(C(=O)N(c2ccccn2)C(C)c2ccco2)cc1` (stereo not given), the inhibition is 4.01%.
Then `O=C1NC2=C(C(=O)c3ccccc32)C(c2ccccc2)N1` (stereo not given), with 0.35%.
Then `COc1cc(OC)c(C2=NOC(C(=O)Nc3cc(C)nn3-c3ccccc3)C2)cc1Cl` (stereo not given), with 0.65%; and `Cc1cc(C)n(S(=O)(=O)/C=C/c2ccccc2)n1`, with 40.1% (active); and `COc1c(N2CCN(C(=S)Nc3ccc(F)cc3)C(C)C2)c(F)cc2c(=O)c(C(=O)O)cn(C3CC3)c12` (stereo not given), with 0.59%.
Then `CCOC(=O)/C=C1\SCC(=O)N1CC(=O)NC12CC3CC(CC(C3)C1)C2`, with 39.9% (active).
As to `S=C(Nc1ccccc1)N1CCn2c1nc1ccccc12`, the inhibition is 69.1% (active).
In the case of `CN1c2ccccc2C(O)=C(C(=O)Nc2ccccc2)S1(=O)=O` it was “inactive”; in that of `COCCNC(=O)C(c1ccccc1)N(CCOC)C(=O)Cn1nnc2ccccc21` (stereo not given), 37.1% (active).
Then `Cc1cc(NC(=O)c2noc3c2CCc2ccccc2-3)no1`, with “inactive”; and `CC1CC(C)CN(C(=O)COc2ccc(-c3nnco3)cc2)C1` (stereo not given), with “inactive”; and `CCOC(=O)c1cnn(-c2ccccc2)c1-n1cccc1C(=O)C(=O)Nc1ccc(F)cc1`, with 0.4%.
For the molecule `CC1CCCN(c2ccc(C(=O)NCc3cccs3)cn2)C1` (stereo not given), the inhibition is 0.47%.
Then `Cn1cnnc1SCC(=O)c1ccc2c(c1)CCCC2`, with 1.31%; and `Cc1cc(C(=O)Nc2c(C)n(C)n(-c3ccccc3)c2=O)cs1`, with 28.9% (active).
Then `CC(C)(C)OC(=O)NCCc1nnc(SCc2ccc(Cl)cc2Cl)o1`, with 4.81%; and `CSc1nnc(-c2ccc(Cl)cc2Cl)o1`, with 7.66%; and `CCOC(=O)c1cnn(-c2ccccc2)c1-n1cccc1C(=O)C(=O)Nc1ccccc1`, with “inactive”.
Then `C(=C\c1ccccc1)/CSc1nnc(-c2cccnc2)o1`, with 0.18%; and `Cc1nc2nc(-c3ccc(Cl)cc3)[nH]n2c(=O)c1Cc1ccccc1`, with 2.76%; and `O=C(CCS(=O)(=O)c1cccc2nsnc12)NCc1ccccc1Cl`, with 79.1% (active).
Consider `COc1ccc(OC)c(-n2c(SCC(N)=O)nnc2-c2c[nH]c3ccccc23)c1`, for which the inhibition was 1.03%.
In the case of `CN1c2ccsc2C(O)=C(C(=O)Nc2ccccc2)S1(=O)=O` it was 26.4% (active); in that of `COc1ccc(NS(=O)(=O)c2ccc(OC)c(N(C)S(=O)(=O)c3ccc(Cl)cc3)c2)cc1`, 25.8% (active).
In the case of `Cc1sc2nc3ccc(NCc4ccco4)nn3c(=O)c2c1C`, the inhibition was 3.95%.
Then `COc1cc2[nH]c(=O)n(CCC(=O)NC3CCCC3)c(=O)c2cc1OC`, with 0.82%; and `O=C(NCCc1cccs1)C1CC(c2ccc([N+](=O)[O-])cc2)=NO1` (stereo not given), with 1.33%; and `CCS(=O)(=O)Nc1cc(-c2nc3cccnc3s2)ccc1C`, with 0.46%.
In the case of `COc1ccc(C2C3=C(N=C4SCC(=O)N42)c2ccccc2CC3)cc1` (stereo not given) it was 1.1%; in that of `O=C(C1CCN(C2CC(=O)N(c3cccc(Cl)c3)C2=O)CC1)N1CCCC1` (stereo not given), 0.33%; in that of `CC(c1ccco1)N(C(=O)COc1ccc(Cl)cc1Cl)c1ccccn1` (stereo not given), 39.3% (active).
For the molecule `CCOC(=O)c1c(NC(=O)CN2CCOCC2)sc2c1CC(C)(C)OC2`, the inhibition is 1.02%.
Then `COc1ccccc1-c1nnc(Sc2nc([N+](=O)[O-])nn2C)o1`, with “inactive”; and `CCOC(=O)c1cnc(SCC(=O)N2CCc3ccccc32)nc1N`, with “inactive”.
For the molecule `Cn1nc([N+](=O)[O-])nc1Sc1ccc(C(C)(C)C)cc1`, the inhibition is 9.59%.
Then `CCS(=O)(=O)c1ccc2oc(SCC(=O)NCCC3=CCCCC3)nc2c1`, with 10.4%; and `Cc1ccccc1NC(=O)c1ccc(NC(=O)c2ccco2)cc1`, with “inactive”.
In the case of `CSc1nnnn1-c1ccc(C(=O)OCC(=O)N2CCOCC2)cc1` it was “inactive”.
Then `CCc1c(C)nc2[nH]nc(-c3ccccc3C)n2c1=O`, with 36.2% (active).
Turning to `Cc1cc(C)n(-c2nc(SCCN(C)C)c3c4c(sc3n2)CCCC4)n1`, the inhibition entry was “inactive”.
On to `Cc1ccc(NC(=S)C2=C(O)c3sccc3N(C)S2(=O)=O)cc1`, for which the inhibition is 52.4% (active).
In the case of `COC(=O)Cn1cc(C(=O)OC)c2ccccc21` it was “inactive”; in that of `C=CCn1c(SCc2c(C)noc2C)nc2sc(C)c(C)c2c1=O`, 11.3%.
Then `Cc1cc(=O)n2c(-c3ccccc3C)n[nH]c2n1`, with 0.44%; and `O=c1c2ccccc2nc2c3ccccc3c(NCc3ccco3)nn12`, with 0.85%.
In the case of `COC(=O)C(C(=O)OC)C(C[N+](=O)[O-])c1ccc(OC)cc1` (stereo not given) it was “inactive”; in that of `O=C1CSC(=S)N1Cc1cccnc1`, 28.6% (active); in that of `CN(C)CCNc1ncnc2c1sc1nc(N3CCOCC3)c3c(c12)CC(C)(C)SC3`, “inactive”.
Regarding `Nc1nc(-c2ccco2)nn1C(=O)c1ccc(Cl)cc1`, the inhibition was 0.07%.
In the case of `COc1cccc(C2=NOC(C(=O)Nc3cc(C)nn3-c3ccccc3)C2)c1OC` (stereo not given) it was “inactive”; in that of `Clc1ccc(Nc2ncnc3c2cnn3-c2ccccc2)cc1`, “inactive”.
